Compound activity (PubChem)
Only some compounds are listed: those with a hit (about 1.1% of all), similar ones and a draw of the others.
NPSR antag: blocks cAMP signaling of the human neuropeptide S receptor; CHO-NPSR cells, cAMP TR-FRET, antagonist mode; Q6W5P4; AID 1461; Potency, µM (highest dose often 38.3 µM), for inactives: top-dose activity change, negative = inhibition, usual class: inhibitors; hit rate 1% among 220,000; note: % is set by controls: 0 for no effect and ±100 for the full control effect; nearly all actives have a fitted effect of over 50% in size
HTT cytoprotect: Huntington cell model cytoprotection by ATP luminescence. PC12 HTT-Q103 induced, cytoprotection, ATP luminescence, 40 h. Potency, µM (doses to about 56.4 µM), for the others: cytoprotection (ATP increase), usual class: activators. hit rate 0.14% among 230,000. AID 1471; note: % of control where 0% means no effect; nearly all actives have a fitted effect of over 45% in size
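Stable PC12 Q103-GFP cells in serum-supplemented, phenol red-free DMEM; induction by tebufenozide at 100 nM final; compound dose series; cell viability quantified luminescently from ATP.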
AT treatment: potential ataxia-telangiectasia treatment | F2112 A-T fibroblasts, KAP-1 phosphorylation AlphaLISA; neocarzinostatin DNA damage 30 min before lysis | Potency, µM (titrated, usually from 57.5 µM), inactives show top-dose activation, hits mostly activators | hit rate 0.19% among 320,000; note: % of control where 0% means no effect; nearly all actives have a fitted effect of over 45% in size
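ATM-like activity read as KAP-1 phosphorylation via AlphaLISA donor/acceptor antibody pairs after lysis and 6 hr at 25C. Cells were ATM-null patient fibroblasts (F2112, hTERT), dosed 60 min, then exposed to the DSB inducer NCS for 30 min.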
mIDH1 inhibitor: inhibitors of human mutant IDH1 R132H. O75874. IDH1-R132H enzyme, NADPH consumption, diaphorase/resazurin fluorescence. Potency, µM (titrated, usually from 76.6 µM), for inactives: top-dose activity change, negative = inhibition, most hits filed as inhibitors. hit rate 0.093% among 390,000; note: % is set by controls: 0 for no effect and ±100 for the full control effect; nearly all actives have a fitted effect of over 65% in size
Target sequence (O75874 whole entry R132H, stated change not applied): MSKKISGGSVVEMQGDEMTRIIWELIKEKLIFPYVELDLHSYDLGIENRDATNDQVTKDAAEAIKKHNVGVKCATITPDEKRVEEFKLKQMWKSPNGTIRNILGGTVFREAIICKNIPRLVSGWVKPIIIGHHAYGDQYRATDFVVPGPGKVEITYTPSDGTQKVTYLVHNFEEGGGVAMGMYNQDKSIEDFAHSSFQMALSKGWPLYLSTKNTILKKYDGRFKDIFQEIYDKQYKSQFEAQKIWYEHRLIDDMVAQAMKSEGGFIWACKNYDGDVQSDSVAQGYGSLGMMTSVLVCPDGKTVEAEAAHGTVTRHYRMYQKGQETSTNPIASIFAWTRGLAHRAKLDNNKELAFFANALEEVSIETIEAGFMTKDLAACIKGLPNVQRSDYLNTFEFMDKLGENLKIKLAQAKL
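IDH1-R132H (0.5 ug/mL) preincubated 30 min with compound, then NADPH (0.016 mM) and alpha-KG (2 mM) added; 80 min at RT, pH 7.5. Remaining NADPH coupled via diaphorase/resazurin to fluorescence (540/590 nm); concentration-response curves normalized to no-enzyme control.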
HTT aggregate: inhibitors of mutant huntingtin aggregate formation in PC12 cells; PC12 HttQ103-GFP aggregates, Acumen cytometry, 40 h; Potency, µM (top dose mostly 46.1 µM), for the others: at the highest dose activity change, negative = inhibition, hits mostly inhibitors; hit rate 1.1% among 220,000; note: % is set by controls: 0 for no effect and ±100 for the full control effect; nearly all actives have a fitted effect of over 60% in size
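Using laser scanning cytometry, GFP-positive aggregates were counted after lysis of PC12 cells induced with 100 nM tebufenozide to express HTT exon 1 Q103–GFP. Compounds were tested in titration.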
* marks the source's active call; other numbers are inactive results; u = inconclusive; x = not tested or not shown; [ ] = another dose, or the depositor's remark. Calls come from the whole dose curve; as a rule, active = well fitted curve in the direction sought with a large enough effect; inconclusive = small, poorly fitted or top-dose-only effect, or another doubt; inactive = no such curve, though single readings can be large; an effect the other way counts as inactive or inconclusive. Potency is the fitted concentration of half-maximal effect.

SMILES	NPSR antag	HTT cytoprotect	AT treatment	mIDH1 inhibitor	HTT aggregate
COc1cc(/C=C2/SC(=O)NC2=O)ccc1Oc1ccc([N+](=O)[O-])cc1[N+](=O)[O-]	13µM*	-17%[10 µM]	23%	0%	25%[9.22 µM]
CC/C(=C(\c1ccccc1)c1ccc(OCCN(C)C)cc1)c1ccccc1	-8%[46.1 µM]	-145%	-3%	-4%	u
COC(=O)c1c(NC(=O)CSc2ncnc3ccccc23)sc(C)c1C	x	x	x	-7%	x
COc1ccccc1-c1cc(C(=O)N2CCc3ccccc3C2)no1	x	-2%	x	x	x
O=C(O)/C=C/C(=O)Nc1nccs1	-19%	5%[10 µM]	2%	-19%	15%[9.22 µM]
CCN(CC)CCCNc1ncnc2ccccc12	-26%	2%[10 µM]	14%	-9%	13%[9.22 µM]
O[Si@](CCCN1CCCCC1)(c1ccc(F)cc1)C1CCCCC1	x	8%[1.9 µM]	x	x	x
COc1ccc(CCNS(=O)(=O)c2ccccc2)cc1OC	-6%[46.1 µM]	-3%	3%	6%	3.5µM*
COc1ccc(OC)c(NC(=S)NN2CCOCC2)c1	-11%[46.1 µM]	-7%[10 µM]	-6%	-1%	11µM*
Cn1cncc1C#Cc1c(-c2ccc(S(C)(=O)=O)cc2)sc2ccccc12	x	x	3%	10%	x
Cc1ccc(C)c(N2CCN(C(=O)Nc3ccc4c(c3)N(C)C(=O)CS4)CC2)c1	-24%	-52%	3%	3%	22µM*
N=c1c2c(n(Cc3ccc(Cl)cc3)c3c1CCC3)CCC2	11%[46.1 µM]	-74%	3%	8%	u
COc1cc2[nH]c3c(N4CCN(c5ccccn5)CC4)ncnc3c2cc1OC	u	-165%[0.074 µM]	-7%	5%	20µM*
CCCOc1ccc(C(=O)NNC(=S)NC(=O)c2cc(-c3ccccc3)nc3ccccc23)cc1	-1%[46.1 µM]	16%	2%	-2%	7.1µM*
CC1=CC(C)(C)n2c(O)c(N=N)c3c(C)c(C)cc1c32	-42%	-14%[10 µM]	19%	14%	-22%[9.22 µM]
COc1ccc(C(=O)Nc2nnc(SCc3cc(=O)n4cccc(C)c4n3)s2)cc1	x	x	x	3%	x
COc1cc(C(=O)O/N=C2\C=CC(=O)C(C)=C2)cc(OC)c1OC	-9%[46.1 µM]	-113%	-3%	11%	11µM*
O=C(c1ccccc1)N1CCc2cc(CNS(=O)(=O)c3ccccc3Cl)ccc21	x	x	x	-12%	x
CC(Oc1ccc(Cl)cc1Cl)c1nc(-c2ccc(NC(=O)c3cccnc3)cc2)no1 (configuration not stated)	u	-41%	-9%	5%	7.9µM*
Cc1ccccc1N1C(=O)CC(Sc2nnc(-c3ccccc3)o2)C1=O (configuration not stated)	u	-96%	-8%	0%	22µM*
COC(=O)N1C2=C(c3ccccc3[C@@H]1CC(=O)Nc1ccc3ccc4cccc5ccc1c3c45)[C@@H]1C(=O)N(c3ccccc3)C(=O)[C@@H]1[C@H](C)C2	x	6%[10 µM]	x	x	x
Oc1c(C(c2ccccn2)N2CCCCC2)cc(Cl)c2cccnc12 (configuration not stated)	-56%	-141%	0%	9%	25µM*
CCCCc1nc2c(c3c1C[C@H](C)OC3)CN(C(=O)c1cc(I)ccc1F)CC2	x	-13%[10 µM]	x	x	x
CCOC(=O)c1sc2nc(N3CCOCC3)c3c(c2c1N)CCN(C)C3	-1%[46.1 µM]	0.63µM*	1%	x	x
CC(C)c1ccc(-c2cc(C(=O)N3CCOCC3)c3cc(Br)ccc3n2)cc1	x	x	4.5µM*	-3%	x
SMILES	NPSR antag	HTT cytoprotect	AT treatment	mIDH1 inhibitor	HTT aggregate
NS(=O)(=O)c1ccc(N2N=C(c3ccccc3)CC2c2cccc(F)c2)cc1 (configuration not stated)	-34%	-6%[10 µM]	40µM*	-14%	u
COc1ccc(Cl)cc1NC(=O)c1cc2ccc3ccc(C)[nH]c3c2n1	x	x	x	10%	x
Cc1cc(O)c2c(c1O)C(=O)C(O)=C(O)C2=O	x	-31%	x	x	x
CCOC(=O)C1CCCN(S(=O)(=O)c2cc(-c3onc(C)c3C)ccc2OC)C1 (configuration not stated)	x	x	x	13%	x
O=C(NCc1ccco1)C(c1ccccc1)N(C(=O)Cc1cccs1)c1ccccc1 (configuration not stated)	-9%[46.1 µM]	5%[1.9 µM]	x	-16%	-23%
OC(COC(c1ccc(Cl)cc1)c1ccc(Cl)cc1)CN1CCN(c2ccccn2)CC1 (configuration not stated)	-48%	17%[10 µM]	14%	2%	32µM*
